# PHOSPHO1 block: PHOSPHO1 (human) inhibition | 1.1% of 290,000 active | Q8TCT1 | recombinant PHOSPHO1, absorbance phosphatase assay | inhibition, % at 13.3 µM | AID 1565; in the data active = inhibition above about 60%
# APOBEC3A inh: inhibitors of human APOBEC3A DNA deaminase; P31941; inhibition, % at 20 µM; recombinant A3A, FAM/TAMRA ssDNA deamination fluorescence; 0.41% of 330,000 active;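 active = at least 40% inhibition at 20 µM here, with at most 30% in a related deaminase screen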;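 also: plate controls were A3A with DMSO for no effect and wells lacking A3A enzyme for full effect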
# Target sequence (P31941 whole entry, looked up): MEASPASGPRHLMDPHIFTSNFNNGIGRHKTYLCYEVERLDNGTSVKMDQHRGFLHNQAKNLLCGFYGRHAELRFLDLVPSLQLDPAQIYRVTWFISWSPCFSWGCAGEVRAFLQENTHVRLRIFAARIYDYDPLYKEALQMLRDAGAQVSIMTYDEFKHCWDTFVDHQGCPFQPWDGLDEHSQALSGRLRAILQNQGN
# MLLE-PAM2 inh: inhibitors of microRNA-mediated deadenylation, human PABP1 MLLE binding | 0.36% of 360,000 active | P11940 | inhibition, % at 20 µM | GST-MLLE / FITC-PAM2 fluorescence polarization; in the data active = inhibition above about 35%, passing the limit was not always enough;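 also: plate controls were DMSO wells with GST-MLLE for no effect and wells lacking GST-MLLE protein for full effect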
# APOBEC3G inh: APOBEC3G (human) deaminase inhibition; recombinant A3G, ssDNA deamination FAM/TAMRA fluorescence; inhibition, % at 20 µM; Q9HC16; 0.28% of 330,000 active;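 active = inhibition of at least 40% at 20 µM, with no more than 30% in the related APOBEC3A deaminase screen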;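 also: plate controls were DMSO wells with A3G for no effect and wells lacking A3G enzyme for full effect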
# Target sequence (Q9HC16 whole entry, looked up): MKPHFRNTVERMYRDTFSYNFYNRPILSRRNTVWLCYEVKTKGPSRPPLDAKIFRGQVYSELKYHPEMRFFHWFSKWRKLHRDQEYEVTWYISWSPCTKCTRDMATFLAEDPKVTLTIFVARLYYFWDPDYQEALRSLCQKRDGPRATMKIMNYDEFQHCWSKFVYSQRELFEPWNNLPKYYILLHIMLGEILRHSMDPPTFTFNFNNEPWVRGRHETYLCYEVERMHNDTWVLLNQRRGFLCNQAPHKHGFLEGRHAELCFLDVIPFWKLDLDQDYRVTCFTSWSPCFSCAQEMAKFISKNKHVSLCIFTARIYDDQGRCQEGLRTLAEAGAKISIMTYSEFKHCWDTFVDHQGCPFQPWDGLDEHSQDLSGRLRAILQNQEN
# PABP FP inh: blocks human PABP binding to poly(A) RNA | fluorescence polarization | calls only at 35 µM | 1% of 290,000 active;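 also: calls also rest on retests at 20 µM and on dose response follow-up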
# eIF4H inh: inhibitors of RNA binding by human eIF4H. 0.94% of 290,000 active. inhibition, % at 35 µM. Q15056. eIF4H fluorescence polarization binding assay;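 also: calls also rest on retests at 20 µM and on dose response follow-up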
# An asterisk follows results filed as active; i = inactive; u = inconclusive; x = no result given; + = active, no number. Compounds with a hit are over-represented: about 2.6% of the library has one in this group of screens. Unless noted, no rule for the calls is given here.
SMILES,PHOSPHO1 block,APOBEC3A inh,MLLE-PAM2 inh,APOBEC3G inh,PABP FP inh,eIF4H inh
COc1ccc(/C=C/C(=O)NC(=S)Nc2ccc(C(=O)O)cc2)cc1,67.2*,x,30.8,x,i,5.1
CC(=O)/C(N=Nc1nc2c([nH]1)c(=O)n(C)c(=O)n2C)=C(\C)O,32.7,-2.9,54.7*,-11.0,i,18.1
CC(=O)N=Cc1c(C)c(C#N)c(=O)n(C)c1O,-4.0,-1.1,12.7,-2.6,i,u
COc1cc2c(cc1OC)CN(C(=O)CSC1=NCCS1)CC2,x,x,7.1,x,x,x
COC(=O)CCCC1=CC2=C(c3ccccc3)C(=O)C(C)(OC(=O)C3CCCC3)C(=O)C2=CN1CCN1CCOCC1 (stereo unspecified),22.1,-5.0,40.4*,-6.1,i,14.2
Cc1cc([N+](=O)[O-])nn1CC(=O)NNC(=S)Nc1ccc([N+](=O)[O-])cc1,58.0,0.4,29.1,-0.6,i,14.0
CC(C)CC(NC(=O)C(COCc1ccccc1)NC(=O)OC(C)(C)C)C(=O)NN (stereo unspecified),-10.2,-1.8,11.1,-3.8,i,+
CSc1sc2ccccc2[n+]1CCCS(=O)(=O)[O-],88.7*,2.4,26.4,6.4,i,0.5
CCCCN1CC(COC)Oc2cccc(F)c2S1(=O)=O (stereo unspecified),x,x,-6.3,x,x,x
O=C(c1ccc(Cl)cc1)N1CCN(c2ncccn2)CC1,27.0,-1.4,-4.4,-7.6,i,0.4
Cc1ccc(CCN2CC(C(=O)NC3CCC(C)CC3)CC2=O)cc1 (stereo unspecified),x,x,-1.1,x,x,x
Cc1ccc(NC(=O)CCNS(=O)(=O)c2ccc3[nH]c(=O)oc3c2)c(C)c1,24.2,-4.4,-9.7,-6.8,i,-7.0
CC(O)CNc1nc2ccccc2n1CC(=O)NCC(F)(F)F (stereo unspecified),73.2*,5.8,-9.0,-11.6,i,-6.6
CNc1ccc(Br)cc(C(=O)/C=C/c2cccc(Cl)c2Cl)c1=O,3.5,x,-120.1,x,+,81.1
CN(C)c1ccc(/C=C/c2cccc[n+]2[O-])cc1,37.1,-4.1,-30.5,-8.0,u,u
COc1ccc(-c2ccc(/C=C3/C(=N)N4C(C)=CSC4=NC3=O)o2)c([N+](=O)[O-])c1,8.3,1.1,49.3,-8.1,+,91.0*
COc1ccc(/C=C2/C(=O)OCc3cc(OC)c(OC)cc32)cc1,-7.8,1.4,2.7,-7.0,+,+
COC(=O)[C@@H](NC(=O)Nc1ccc(C(C)=O)cc1)C(C)C,2.9,-1.7,0.8,-7.4,i,56.9*
COc1ccccc1NC(=O)c1cc2cc(Br)ccc2cc1O,18.5,x,-6.0,x,i,80.2*
CCOc1ccc(NC(=S)NC(=O)c2c(Cl)c(C)nn2C)c([N+](=O)[O-])c1,-13.9,0.2,40.4*,-2.8,i,2.5
C=CCN(CC=C)C(=O)c1cccc(OC2CCN(S(=O)(=O)N(C)C)CC2)c1,24.1,0.6,-1.7,-3.4,i,-12.8
CCCn1nnc(NC(=S)NC(=O)/C=C/c2ccco2)n1,31.6,14.2,21.2,8.8,+,79.6*
O=Cc1c(Cl)[nH]c(=O)n1-c1ccccc1,15.8,6.3,5.2,0.7,+,4.0
Cc1ccc(-n2nc3ccc(N)cc3n2)cc1Cl,26.5,2.8,-2.5,-3.9,i,33.1
COc1ccc(Cn2nnnc2C(c2cc3ccc(OC)cc3[nH]c2=O)N2CCCCCC2)cc1 (stereo unspecified),85.6*,3.1,-4.1,1.9,i,9.4
SMILES,PHOSPHO1 block,APOBEC3A inh,MLLE-PAM2 inh,APOBEC3G inh,PABP FP inh,eIF4H inh
O=c1[nH]c2cc3c(cc2cc1CN(CCc1ccccc1)Cc1nnnn1C1CCCC1)OCCO3,0.7,x,x,x,+,96.9*
Cc1cc(C)c2nc(NCCCNC(=S)NCCCN(C)C)c(C#N)cc2c1,-21.9,-2.4,-22.7,-6.1,i,-4.6
Cc1ccc(/C=N/c2sc3c(c2C#N)CCCCC3)o1,61.0*,0.6,24.7,-0.1,i,26.4
Cc1ccc(C(N)=S)c(C)c1,x,-4.4,40.0*,-2.5,x,x
CN(C)C(=S)SCC(=O)Nc1cccc(C(F)(F)F)c1,67.3*,2.1,15.6,-2.9,i,7.8
N#Cc1c(/N=C/c2ccco2)sc2c1CCC2,-18.5,-18.9,9.4,-3.6,i,11.8
COc1ccc(S(=O)(=O)N2CCC(O)(c3ccc(Cl)cc3)CC2)cc1OC,63.9*,-3.3,-0.8,-6.7,i,-11.0
CC(=O)Nc1ccc(NC(=O)Cn2cc3c(n2)CCC(C)C3)cc1 (stereo unspecified),-12.8,x,x,x,i,-4.1
O=C(Nc1cccc(C(F)(F)F)c1)c1cc2ncc(Br)cn2n1,-4.4,18.2,-1.2,2.4,i,1.5
Cc1cc(C)c(NC(=O)COC(=O)c2cccc3c2C(=O)c2ccccc2C3=O)c(C)c1,2.5,0.5,8.4,-2.1,i,1.0
Nc1nnnn1/N=C/c1cc(Cl)ccc1O,37.3,-4.5,49.0*,-8.4,i,20.2
O=C1CC(c2ccccc2)CC(=O)C1Sc1ccc(Cl)cc1 (stereo unspecified),-2.7,0.7,42.1*,-1.2,i,-1.0
NS(=O)(=O)c1ccc(NC(=O)c2ccc(S(=O)(=O)N3CCCCC3)cc2)cc1,x,0.5,-2.8,-3.9,x,x
CC(C)(C)CNC(=O)c1cccc2c1C(=O)c1ccc(-c3cc4ccccc4o3)cc1S2(=O)=O,x,-1.8,-37.1,-10.0,x,x
Cc1cccc(NC(=O)CCN2CCCCC2)c1,18.9,-7.5,5.3,-7.5,i,-2.8
c1ccc(OCc2nnc3sc(C4COc5ccccc5O4)nn23)cc1 (stereo unspecified),80.3*,11.3,7.3,7.1,i,38.2
COc1ccc(Nc2ncccc2C(=O)NCc2ccccc2)cc1,-1.2,-0.7,8.4,-4.4,i,5.2
CCN1CCN(CCNC(=O)c2cc(Cl)c(NC(=O)C3=C(C)OCCS3)cc2OC)CC1,27.9,-1.1,-9.8,1.9,i,4.3
COCCNc1nc(N)c([N+](=O)[O-])c(NCc2ccccc2)n1,32.6,-3.6,-17.0,-7.4,i,-0.5
CCN(CC(=O)N1CCCC1)S(=O)(=O)c1ccc(Br)cc1,19.2,-6.0,-8.5,2.9,i,0.9
COC(=O)C(/C=N/OCc1ccc([N+](=O)[O-])cc1)NC(=O)c1ccccc1 (stereo unspecified),-3.6,-19.0,4.1,-5.3,+,u
O=C(Nc1ccc(Cl)cc1Cl)C1CCCO1 (stereo unspecified),41.1,-6.6,-3.9,-6.9,i,2.4
CCOCCCNC(=O)c1cc(-c2cccnc2)nc2ccc(S(=O)(=O)N3CCC(C)CC3)cc12,75.4*,-1.4,-4.0,0.6,i,-21.8
O=C(CN1C(=O)COc2ccccc2C1=O)c1ccc2c(c1)OCCO2,29.3,-2.0,3.4,-3.7,i,-10.5

# Source: PubChem BioAssay
